Screening data: PubChem BioAssay, National Center for Advancing Translational Sciences (NCATS)
MCF10A rereplic – DNA re-replication induction in MCF 10a cells; MCF 10A DNA re-replication, Hoechst nuclear intensity, 48 h; Potency, µM (titrated, usually from 46.1 µM), inactives show at the highest dose activity, positive = re-replication, most hits filed as activators; 2.9% of 350,000 active; further: potency means the concentration at half of the fitted maximal effect; % of control where 0% means no effect; nearly all actives have a fitted effect of over 50% in size
IL1B secr inh – inflammasome signaling inhibition, IL-1 beta readout | 4.7% of 360,000 active | THP-1 LPS/ATP IL-1B secretion, AlphaLISA, 16 h; active compounds read low | AID 743279 | activity change, % at 57.5 µM; in the data active means activity change below about -50%; inconclusive means mostly about -30% to -49%; further: on the % scale 0 is the no-effect control and ±100 the full control effect
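THP-1 cells pretreated 1 hr with compounds (up to 57.5 uM final), then stimulated with LPS (250 ng/mL final) plus ATP (1.25 mM final); secreted IL-1B measured by AlphaLISA after 16 hr, decreased signal indicating inhibition.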
Vif-A3F inh – inhibitors of Vif-A3F interaction; HeLa A3F-eYFP + Vif (tagged APOBEC3F with the HIV-1 protein that degrades it), YFP fluorescence increase; Potency, µM (highest dose often 46.1 µM), for inactives: at the top dose activity, negative = active; 0.2% of 390,000 active; further: potency means the concentration at half of the fitted maximal effect; % of control where 0% means no effect; nearly all actives have a fitted effect of over 65% in size
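HeLa cells stably expressing Vif plus C-terminally eYFP-tagged A3F were seeded, incubated overnight at 37 deg C, dosed with compound, incubated overnight again at 37 deg C. Yellow fluorescence (Ex 488/Em 500-530) reported blocked Vif-mediated A3F-eYFP degradation.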
Giardia kill – kills Giardia lamblia. Giardia lamblia trophozoite viability. activity change, % at 7.66 µM, hits read low. 0.15% of 340,000 active; in the data active means activity change below about -80%; inconclusive means between about -30% and that limit;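 further: parasites exposed to compound for two days anaerobically before the ATP read; on the % scale 0 is the no-effect control and ±100 the full control effect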
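Media and compound were dispensed first, then trophozoites at 100 cells/well; plates sat 48 hrs at 37 deg C without oxygen before ATP luminescence reagent was added and read after 15-30 min at room temperature.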
Vif-APOBEC3G blk – inhibitors of Vif-APOBEC3G interaction; 0.076% of 410,000 active; AID 602310; Potency, µM (titrated, usually from 46.1 µM), for the others: at the top dose activity, negative = active, hits mostly inhibitors; Q9HC16; HeLa A3G-eYFP + Vif (tagged APOBEC3G with the HIV-1 protein that degrades it), YFP fluorescence, overnight; further: potency means the concentration at half of the fitted maximal effect; on the % scale 0 is the no-effect control and ±100 the full control effect; nearly all actives have a fitted effect of over 60% in size
Target sequence (Q9HC16 whole entry, looked up): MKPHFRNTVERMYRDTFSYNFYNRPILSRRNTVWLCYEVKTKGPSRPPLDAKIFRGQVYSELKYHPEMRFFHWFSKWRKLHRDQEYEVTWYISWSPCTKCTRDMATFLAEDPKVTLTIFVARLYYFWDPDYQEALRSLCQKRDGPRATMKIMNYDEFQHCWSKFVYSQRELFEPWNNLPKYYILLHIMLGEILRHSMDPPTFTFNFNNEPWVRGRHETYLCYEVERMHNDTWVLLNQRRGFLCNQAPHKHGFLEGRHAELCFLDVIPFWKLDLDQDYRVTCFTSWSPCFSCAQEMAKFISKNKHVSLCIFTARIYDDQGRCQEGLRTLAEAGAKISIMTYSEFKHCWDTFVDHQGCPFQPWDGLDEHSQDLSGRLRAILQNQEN
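HeLa cells stably expressing Vif and C-terminally eYFP-tagged A3G, seeded overnight at 37 deg C, then exposed to compound by pintool overnight at 37 deg C. Rise in yellow fluorescence (Ex 488/Em 500-530, Acumen) marks blocked Vif-driven A3G degradation.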
SW480 rerep – induces DNA re-replication in SW480 colon adenocarcinoma cells; Potency, µM (top dose mostly 46.1 µM), inactives show top-dose re-replication activation, most hits filed as activators; AID 624297; 1.8% of 340,000 active; SW480 DNA re-replication, Hoechst DNA content imaging, 48 h; further: potency means the concentration at half of the fitted maximal effect; % of control where 0% means no effect; nearly all actives have a fitted effect of over 55% in size
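Quantitative HTS format with DMSO vehicle controls; 48 hr drug incubation at 37 C, then 40 min Hoechst staining and scanning imager measurement at 405 nm excitation.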
* marks the source's active call; other numbers are inactive results; [ ] = remark or other dose. Most compounds without a hit are left out; they make up all but 6.9% or so of the library. Unless noted, the call rests on the fitted dose curve; in most records, active means well fitted curve in the direction sought with a large enough effect; inconclusive means small, poorly fitted or top-dose-only effect, or another doubt; inactive means no such curve, though single readings can be large; an effect the other way counts as inactive or inconclusive.

Screening O=C(Nc1ccc(F)cc1)c1ccc(Cn2nc(N3CCN(c4ccccc4)CC3)ccc2=O)o1 returned Vif-A3F inh -3% and Vif-APOBEC3G blk 4%.
`C=C(c1nc2ccccc2s1)C1Cc2cccc3c2N(CCC3)C1` (configuration not stated) gave Vif-APOBEC3G blk 11%.
`O=C(c1cc(S(=O)(=O)N2CCOCC2)c(Cl)cc1Cl)N1CCCCC1` gave MCF10A rereplic 19%, IL1B secr inh 12, Vif-A3F inh -4%, Giardia kill -2, Vif-APOBEC3G blk 3% and SW480 rerep 1%.
For O=C(c1ccc([N+](=O)[O-])c(CS(=O)(=O)c2ccc(Cl)cc2)c1)N1CCCC1 the results were MCF10A rereplic -1%, IL1B secr inh 22, Vif-A3F inh -13%, Giardia kill -19, Vif-APOBEC3G blk 0% and SW480 rerep -84%.
For Cc1ccc(Cn2c(C(=O)NCc3ccccc3Cl)cc3sccc32)cc1 the results were Vif-A3F inh 0% and Vif-APOBEC3G blk 3%.
Cc1ccc(-c2csc3ncnc(Nc4ccc(N5CCOCC5)cc4)c23)cc1 was read as MCF10A rereplic inconclusive, IL1B secr inh -75*, Vif-A3F inh 5%, Giardia kill -3, Vif-APOBEC3G blk 1% and SW480 rerep 10%.
Screening Cc1ccc(NC(=O)c2cc(S(=O)(=O)NCCC3=CCCCC3)ccc2F)cc1 returned MCF10A rereplic inconclusive, IL1B secr inh -65*, Vif-A3F inh -22%, Giardia kill -12, Vif-APOBEC3G blk 1% and SW480 rerep 25%.
Screening COc1ccc2[nH]c(C)c(CCNC(=S)Nc3cc(C)ccc3C)c2c1 returned MCF10A rereplic inconclusive, IL1B secr inh 4, Vif-A3F inh -30%, Giardia kill -6, Vif-APOBEC3G blk 3% and SW480 rerep 16µM*.
For CCOc1ccc(CCN2C(=S)N([C@@H](CC(C)C)CN3CCC[C@@H]3CN3C(=S)NC[C@@H]3Cc3ccccc3)C[C@@H]2Cc2ccc(O)cc2)cc1 the results were IL1B secr inh -65* and Vif-APOBEC3G blk 1%.
For O=C(Nc1cccc(Cl)c1)c1ccc2c(c1)SC1=NS(=O)(=O)CCN12 the results were MCF10A rereplic 1%, IL1B secr inh -67*, Vif-A3F inh 1%, Giardia kill -19, Vif-APOBEC3G blk -16% and SW480 rerep -9%.
`CCOC(=O)N1CCN(Cc2ccccc2Cl)CC1` gave MCF10A rereplic -2%, IL1B secr inh 14, Vif-A3F inh -9%, Giardia kill -5, Vif-APOBEC3G blk 0% and SW480 rerep -6%.
OC1CCCN(Cc2ccc3ccc4cccc5ccc2c3c45)C1 (configuration not stated) was read as MCF10A rereplic inconclusive, IL1B secr inh -69*, Vif-A3F inh inconclusive, Giardia kill 3, Vif-APOBEC3G blk -16% and SW480 rerep 0%.
`NC(=O)c1ccccc1N/C=C/C(=O)c1ccc(Cl)cc1Cl` gave MCF10A rereplic 13%, IL1B secr inh -55*, Vif-A3F inh 9%, Giardia kill inconclusive, Vif-APOBEC3G blk -7% and SW480 rerep -1%.
COc1ccccc1NC(=O)CC(=O)c1ccccc1 was read as MCF10A rereplic -2%, IL1B secr inh -8, Vif-A3F inh 14%, Giardia kill -25, Vif-APOBEC3G blk -7% and SW480 rerep -11%.
COc1ccccc1N1CCN(C(=O)c2ccc3ncsc3c2)CC1 was read as MCF10A rereplic 21µM*, IL1B secr inh 17, Vif-A3F inh -4%, Giardia kill 6, Vif-APOBEC3G blk inconclusive and SW480 rerep 16µM*.
CS(=O)(=O)N1CCC(C(=O)Nc2ccc(F)c(Cl)c2)CC1 was read as MCF10A rereplic inconclusive, IL1B secr inh -15, Vif-A3F inh 7%, Giardia kill -5, Vif-APOBEC3G blk 1% and SW480 rerep 9%[9.22 µM].
For O=C(Nc1ccccn1)c1cc(-c2ccc(Cl)s2)nc2ccccc12 the results were MCF10A rereplic 21µM*, IL1B secr inh 12, Vif-A3F inh 6%, Giardia kill inconclusive, Vif-APOBEC3G blk 0% and SW480 rerep -2%.
CC(=O)N1NC(=Nc2ccccc2)SC1(C)C was read as MCF10A rereplic 11%, IL1B secr inh -75*, Vif-A3F inh 0%, Giardia kill 1, Vif-APOBEC3G blk 3% and SW480 rerep -3%.
CC1CCCC(N2CCN(C(=O)c3ccc([N+](=O)[O-])cc3)CC2)C1 (configuration not stated) was read as MCF10A rereplic inconclusive, IL1B secr inh inconclusive, Vif-A3F inh -2%, Giardia kill 26, Vif-APOBEC3G blk 0% and SW480 rerep 8.2µM*.
Screening COc1cc(CNCCc2ccccc2)ccc1OCc1ccc(Cl)nc1 returned MCF10A rereplic -4%, IL1B secr inh -52*, Vif-A3F inh -2%, Giardia kill 8, Vif-APOBEC3G blk 0% and SW480 rerep -5%.
For CCCn1c2ccccc2c2cc(C(=O)O)ccc21 the results were MCF10A rereplic 3%, IL1B secr inh -1, Vif-A3F inh -8%, Giardia kill -17, Vif-APOBEC3G blk -12% and SW480 rerep 9%.
Cc1c2c(cc3c1[nH]c1ccccc13)C=NCC2 was read as MCF10A rereplic 21µM*, IL1B secr inh -73*, Vif-A3F inh inconclusive, Giardia kill 1, Vif-APOBEC3G blk -29% and SW480 rerep inconclusive.
`CCOC(=O)Nc1ccc(N2CCOCC2)c(S(=O)(=O)Nc2ccc(Cl)cc2)c1` gave MCF10A rereplic inconclusive, IL1B secr inh -28, Vif-A3F inh 1%, Giardia kill 24, Vif-APOBEC3G blk inconclusive and SW480 rerep 21µM*.
Screening COc1ccc2c(c1)c(C(O)CN1CCC(Cc3ccccc3)CC1)c(C)n2C (configuration not stated) returned MCF10A rereplic 21%, IL1B secr inh -90*, Vif-A3F inh -7%, Giardia kill -3, Vif-APOBEC3G blk 0% and SW480 rerep 7%.
Cc1sc2nc(-c3ccccc3)[nH]c(=O)c2c1-c1ccccc1 was read as MCF10A rereplic 5% and SW480 rerep -4%.
